Screening results deposited in PubChem BioAssay by NMMLSC.
LAP4 TOR yeast: yeast TOR pathway LAP4-GFP modulation; S. cerevisiae LAP4-GFP multiplex, flow cytometry GFP, 3 h; median GFP as percent of DMSO wells; GFP response vs DMSO, % at 10 µM; 0.34% of 320,000 active; AID 2023;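 active = GFP response vs DMSO above a set limit, about the screen mean plus 3 SD, cut at about 150% in these data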
AGP1-GFP MLPCN: yeast TOR pathway AGP1-GFP modulation; S. cerevisiae AGP1-GFP multiplex flow cytometry, 3 h; GFP as percent of DMSO wells; 0.02% of 320,000 active; GFP response vs DMSO, % at 10 µM;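 active = GFP response relative to DMSO above a set limit, near screen average plus 3 SD, cut at about 150% in these data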;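 note: median GFP channel fluorescence of the gated AGP1 strain per well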
CIT2 TOR yeast: modulators of TOR pathway CIT2-GFP in S. cerevisiae | AID 2029 | S. cerevisiae CIT2-GFP strain, flow cytometry, 3 h; 100 means same as DMSO wells | GFP response vs DMSO, % at 10 µM | 0.065% of 320,000 active;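 active = GFP response relative to DMSO above a set limit, near the screen mean plus 3 SD, cut at about 150% in these data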;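 note: ratio of well median GFP fluorescence to mean of DMSO wells on the plate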
MEP2 TOR yeast: yeast TOR pathway MEP2-GFP modulation. S. cerevisiae MEP2-GFP strain, flow cytometry GFP, 3 h; 100% = DMSO control level. GFP response vs DMSO, % at 10 µM. 0.51% of 330,000 active. AID 2016;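 active = GFP response versus DMSO above a set limit, roughly screen mean plus 3 SD, cut at about 180% in these data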;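 note: median GFP fluorescence of the barcode-gated MEP2-GFP cells per well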
RPL19A-GFP yeast: alters RPL19A-GFP fluorescence in TOR pathway yeast screen. 0.3% of 330,000 active. S. cerevisiae RPL19A-GFP strain, flow cytometry, 3 h; active compounds read low. percent response vs DMSO, % at 10 µM;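 active = percent response vs DMSO below 50%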;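 note: median channel GFP fluorescence of the barcoded RPL19A-GFP strain; ratio of sample median GFP to plate DMSO average so 100% = DMSO; lower means less RPL19A-GFP as with rapamycin TOR inhibition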
LAP4-GFP pick2: second confirmation of modulators of TOR reporter LAP4-GFP in yeast. shares compounds with LAP4 TOR yeast. S. cerevisiae LAP4-GFP strain, flow cytometry GFP, 3 h. GFP response vs DMSO, % at 10 µM. 20% of 590 active. AID 2621;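 active = GFP signal as percent of the solvent control above about 150%, meaning raised reporter expression, limit read from the data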;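 note: ratio of well median GFP fluorescence to plate DMSO mean so 100% = DMSO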
MEP2 cherry2: yeast MEP2-GFP modulation, second cherry pick. GFP response vs DMSO, % at 10 µM. S. cerevisiae MEP2-GFP strain, flow cytometry GFP, 3 h. shares compounds with LAP4 TOR yeast. 10% of 590 active;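 active = GFP signal above 150% of the solvent control wells, that is a rise of more than half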;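 note: median channel GFP fluorescence of all gated yeast cells per well; ratio of median GFP to plate DMSO average so 100% = DMSO level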
RPL19A-GFP pick2: second confirmation of modulators of TOR reporter RPL19A-GFP in yeast | GFP response vs DMSO, % at 10 µM | AID 2623 | 3% of 590 active | S. cerevisiae RPL19A-GFP strain, flow cytometry GFP, 3 h; active compounds read low; 100% means same as DMSO wells | shares compounds with LAP4 TOR yeast;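 active = under 65% GFP response relative to DMSO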;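 note: median GFP channel fluorescence per well over the all cells gate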
CIT2 GFP CP2: second confirmation of modulators of TOR reporter CIT2-GFP in yeast. shares compounds with LAP4 TOR yeast. S. cerevisiae CIT2-GFP strain, flow cytometry GFP, 3 h; DMSO control wells read 100%. GFP response vs DMSO, % at 10 µM. 8% of 590 active;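 active = GFP response vs DMSO above about 150%, limit read from the data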;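 note: median green fluorescence per well over all gated yeast cells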
AGP1 GFP CP2: second confirmation of modulators of TOR reporter AGP1-GFP in yeast; 590 tested, under 10 active; shares compounds with LAP4 TOR yeast; AID 2643; S. cerevisiae AGP1-GFP strain, flow cytometry GFP, 3 h; percent response vs DMSO, % at 10 µM;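 active = over 150 percent of DMSO response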;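 note: median GFP channel fluorescence over all cells without mother daughter split; sample median GFP divided by mean DMSO control so 100% equals DMSO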
Yeast autofluor: counter-screen for compound autofluorescence in yeast s288c cells | AID 2757 | fluorescence change (kMESF span) at 33 µM | shares compounds with LAP4 TOR yeast | S. cerevisiae s288c, 520 nm autofluorescence, flow cytometry, 3 h; active compounds read high; zero means same as solvent-only cells | 610 tested, under 10 active;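 active = fluorescence span over the dose series, or activity score, above about 33, limit read from the data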
Yeast autofl DR: counter-screen for autofluorescence of TOR hits in yeast s288c | shares compounds with LAP4 TOR yeast | S. cerevisiae s288c parental, compound autofluorescence, flow cytometry, 3 h | fluorescence change (span) at 33 µM | 110 tested, under 10 active | AID 488829;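 active = fluorescence change span, or the activity score built from it, above 25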
TORC1 bypass: stops wildtype yeast growth while TORC1 bypass cells still grow. growth rating (0-3) at 30 µM. S. cerevisiae BY4741 spot growth rating, 48-72 h; active compounds read low. shares compounds with LAP4 TOR yeast. AID 504456. 120 tested, under 10 active;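 active = growth rating at most 1 for wild type yeast while the TORC1 bypass strain still grows fully, rated 3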
An asterisk follows results filed as active; ? = inconclusive; . = not tested or not shown. In the library only some 0.89% were active in any assay of this set; here they are far more common.

SMILES	LAP4 TOR yeast	AGP1-GFP MLPCN	CIT2 TOR yeast	MEP2 TOR yeast	RPL19A-GFP yeast	Yeast autofluor	others
CC(C)(C=O)C1=CC(=O)c2ccccc2C1=O	193*	96	90	113	87	.	LAP4-GFP pick2=143;MEP2 cherry2=118;RPL19A-GFP pick2=102;CIT2 GFP CP2=146;AGP1 GFP CP2=105
C=C1C[C@H](O)[C@@H]2[C@H](OC(=O)[C@H]2C)[C@H]2[C@H](C)[C@@H](O)C[C@@H]12	109	101	100	109	103	.
Cc1cc(C)c2c(c1)/C(=C/C(=O)c1ccc(Br)s1)C(=O)N2	106	113	110	110	109	-0.1
CCOc1cc(C(=O)N(C)Cc2cc3cc(OC)ccc3[nH]c2=O)cc(OCC)c1OCC	99	107	103	102	101	.
Oc1ccc(C2C(c3ccccc3)=NN=C(c3ccc(Cl)cc3)N2O)c(O)c1 (configuration not stated)	93	14	?	150	89	.
COc1ccccc1-c1nnc(SCCN2CCOCC2)n1-c1ccc(C)cc1	100	30	124	196*	71	.	LAP4-GFP pick2=102;MEP2 cherry2=100;RPL19A-GFP pick2=101;CIT2 GFP CP2=114;AGP1 GFP CP2=97
O=c1[nH]c(-c2ccccn2)nc(C(F)(F)F)c1Br	242*	97	93	113	108	1.7
CCCCC(=O)NNC(=S)NC(=O)c1ccc(C)cc1	193*	129	111	114	96	1.1	Yeast autofl DR=0.89;TORC1 bypass=3
Cc1cccc(C)c1NC(=O)CN(C)C(=O)COc1cccc2c1OC(C)(C)C2	114	113	109	102	108	.
Cc1ccc(C(=O)O/N=C(\N)Cc2ccc([N+](=O)[O-])cc2)c(Cl)c1	138	67	77	90	101	.
